Experimental findings from PubChem BioAssay (NCI) are described below.

Assay in all cases: NCI-60 one-dose screen, 48 h (100 = growth as untreated, 0 = no growth, -100 = all killed)
What all share (conditions): 10 µM

Assay [1] has as its system RPMI-8226 leukemia.
For assay [2], the system named is OVCAR-8 ovarian.
The test system of assay [3] is OVCAR-5 ovarian.
For assay [4], the system named is OVCAR-4 ovarian.
Assay [5] deals with SK-OV-3 ovarian.
Assay [6] relates to IGROV1 ovarian.
Assay [7] relates to OVCAR-3 ovarian.
The subject of assay [8] is HS 578T breast.
Assay [9] relates to NCI/ADR-RES ovarian.
The test system of assay [10] is T-47D breast.
Assay [11] deals with BT-549 breast.
Assay [12] relates to MDA-MB-435 melanoma.
The subject of assay [13] is SW-620 colon.
Assay [14] deals with MCF7 breast.
Assay [15] deals with HCT-116 colon.
Assay [16] concerns HCC-2998 colon.
Assay [17] relates to KM12 colon.

SMILES strings stand for the structures. Compounds without any hit were thinned out: in the full panel of roughly 83,000, 20% have a hit.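 Cell lines were cultured in 96-well plates, exposed to a single compound concentration, and assessed for percent growth 48 hours later.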 A number with no mark means an inactive call. Calls of active or inactive are those of the source. Rule for the calls: active = growth percent below 10; inactive = the rest.

In the case of `CCOC(=O)c1ccoc1`, the growth in assay [1] is 102%; in assay [2], 101%; in assay [3], 90.7%; in assay [4], 104%; in assay [5], 93.3%; in assay [6] it was 101%. Also, the growth in assay [7] was 101%; in [8], 100%; in assay [9], 108%; in [10], 94.3%; in [11] it was 98.4%; in [12], 107%. Further, the growth in [13] was 100%; in assay [14], 95.1%; in assay [15], 97.1%; in assay [16] it was 113%; in assay [17] it was 104%.
As to `O=c1oc2cc(OS(=O)(=O)c3ccccc3)ccc2c2c1CCCCC2`, the growth in assay [1] was 23.4%; in assay [2], 60.4%; in assay [3], 83%; in assay [4], 53.7%; in assay [5] it was 84.3%; in assay [6], 83.4%. Besides, the growth was 81.5% in [7]; 75.6% in assay [8]; 56% in [9]; 24.8% in [10]; 59.9% in assay [11]; 64.7% in assay [12]. Moreover, the growth in assay [13] is 44.2%; in assay [14] it was 49.7%; in [15], 29%; in [16] it was 59.1%; in assay [17], 41.1%.
For the compound `N#CSCC1CC(O)(c2ccccc2)CC(c2ccc(Cl)cc2)O1` (stereo not given), the growth in assay [1] was 18.1%; in assay [2], 66.7%; in assay [3], 101%; in [4], 40%; in [5], 102%; in assay [6], -25.7% (active). In addition, the growth in assay [7] is -36% (active); in [8] it was 21%; in [9] it was 47.2%; in [10], 27.4%; in assay [11], -11.5% (active); in assay [12] it was 3.01% (active). The growth was -53.5% (active) in assay [13]; 14.7% in assay [14]; 10.1% in [15]; 94.9% in assay [16]; 22.3% in [17].
Consider `Oc1[nH]c2ccc(Cl)cc2c1/C=c1/ccc2c(c1)N=C(c1cc(F)cc(F)c1)N=2`, for which the growth in [1] is 74.4%; in assay [2], 77%; in assay [3] it was 86.8%; in assay [4] it was 68.5%; in [5], 68%; in [6], 53.6%. Also, the growth in assay [7] is 7.12% (active); in assay [8], 63%; in [9], 54.2%; in assay [10] it was 88.4%; in assay [11], 81.9%; in assay [12], 1.43% (active). The growth in [13] was 53.8%; in assay [14] it was 5.27% (active); in assay [15], 52.2%; in assay [16], 86.2%; in [17] it was 44.4%.
On to `O=C(N/N=C/c1ccccc1O)C(O)(c1ccccc1)c1ccccc1`, for which the growth in [1] is 62%; in assay [2] it was 60.1%; in [3], 73.9%; in assay [4], 26.7%; in assay [5] it was 66.9%; in assay [6] it was 43.7%. Also, the growth in [7] was 8.52% (active); in assay [8] it was 74%; in [9], 35.9%; in assay [10], 48.1%; in assay [11] it was 70.3%; in assay [12] it was 65.2%. For the same compound, the growth in [13] was 51.1%; in assay [14] it was 50.7%; in assay [15] it was 8.42% (active); in assay [16], 76.3%; in assay [17], 53.7%.
On to `CCc1ccc2c(c1)N(CCO)C1=C(C(=O)OC1)C2c1cc(OC)c(OC)c(OC)c1` (stereo not given), for which the growth in [1] is 18.3%; in assay [2] it was 8.75% (active); in [3], 36.6%; in assay [4], 48.6%; in assay [5] it was 23.4%; in [6], 10.1%. For the same compound, the growth in [7] is -57.6% (active); in [8], 1.11% (active); in assay [9], -3.11% (active); in [10], 59.7%; in assay [11], 19.8%; in assay [12], -69.9% (active). Moreover, the growth in [13] is 23%; in [14] it was 19.4%; in [15], 7.59% (active); in [17] it was -29.6% (active).
Turning to `COc1ccc2c(c1)C(=O)c1c-2c(OCCN(C)C)nc2cc(OC)c(OC)cc12`, the growth is 32.2% in assay [1]; 37.2% in [2]; 117% in assay [3]; 50.7% in assay [4]; 74.2% in assay [5]; 35% in assay [6]. Besides, the growth was 63.9% in [7]; 85.7% in [8]; 41.8% in assay [9]; 101% in assay [10]; 89.9% in [11]; 56.8% in assay [12]. The growth in assay [13] is 38.6%; in assay [14] it was 28.9%; in [15] it was 30%; in assay [16], 63.2%; in assay [17], 54.1%.
On to `COc1ccc2c(c1)C(=O)c1c-2c(OCCN2CCCCC2)nc2ccc(OC)cc12`, for which the growth in assay [1] was 16.4%; in assay [2] it was 18.6%; in assay [3] it was 63.6%; in assay [4], 41.9%; in assay [5], 34.5%; in assay [6] it was 4.11% (active). In addition, the growth was 22% in [7]; 57.8% in assay [8]; 26% in assay [9]; 36.6% in assay [10]; 51.3% in assay [11]; 23.9% in [12]. The growth in assay [13] is 8.07% (active); in assay [14], 9.47% (active); in assay [15] it was 7.15% (active); in assay [16] it was 39.8%; in assay [17], 29.2%.
